Data reported in PubChem BioAssay.
For some of these results: Potency and affinity values are given separately. Calls of active or inactive are those of the source. Unless noted, the rule behind the calls is not given here.

How the values were obtained:
[1] = antimalarial activity against Dd2 strain (AID 2302;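 active = growth inhibition above 50% at the single 2 µM test dose, taken to imply half-maximal potency below 2 µM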;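 note: 0% = DMSO untreated growth and 100% = chloroquine plus artemisinin killed control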); conditions: P. falciparum Dd2 in RBCs, LDH growth readout, 72 h; at 2 µM; hits give high values
[2] = HepG2 cytotoxicity, primary screen, cytotoxicity control for P. falciparum antimalarial project, cell-based, ATP luminescence (AID 2303;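 active = inhibition above 50%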;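 note: 0% = DMSO wells and 100% = digitonin-killed cells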); conditions: HepG2 viability, 24-48 h, at 10 µM, hits give high values
[3] = target: L-lactate dehydrogenase (Plasmodium falciparum (isolate CDC / Honduras)) (UniProt Q27743); assay: PfLDH activity inhibition – cell lysate, 3D7 strain, counter-screen for P. falciparum growth inhibition project (AID 2304);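 note: 0% = vehicle and 100% = reference inhibitor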; conditions: P. falciparum 3D7 crude extract, LDH APAD/NBT absorbance; at 2 µM; hits give high values
Chain of L-lactate dehydrogenase (Plasmodium falciparum (isolate CDC / Honduras)) (Q27743 whole entry, looked up): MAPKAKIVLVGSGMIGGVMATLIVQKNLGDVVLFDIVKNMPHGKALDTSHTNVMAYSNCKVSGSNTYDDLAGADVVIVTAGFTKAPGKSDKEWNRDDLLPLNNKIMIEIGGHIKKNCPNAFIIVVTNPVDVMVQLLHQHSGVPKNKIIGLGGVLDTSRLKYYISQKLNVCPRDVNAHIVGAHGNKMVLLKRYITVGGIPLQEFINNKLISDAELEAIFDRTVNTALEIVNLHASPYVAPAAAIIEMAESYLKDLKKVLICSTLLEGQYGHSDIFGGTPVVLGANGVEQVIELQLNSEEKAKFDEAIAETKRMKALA

[4] = inhibition of 3D7 malaria parasite growth – strain 3D7 (AID 2306);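 note: 0% = DMSO wells and 100% = chloroquine plus artemisinin control wells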; conditions: P. falciparum 3D7 erythrocytic growth, LDH absorbance, 72 h; at 2 µM; hits give high values
[5] = target: Calcium-dependent protein kinase 1 (Plasmodium falciparum (isolate 3D7)) (UniProt P62344); assay: PfCDPK1 kinase inhibitors, biochemical, TCAMS library (AID 1159585; cut-off not given, nearly all actives have IC50 up to about 0.98 µM;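 note: inhibitors leave more ATP so luminescence rises with inhibition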); conditions: recombinant PfCDPK1, Kinase-Glo ATP depletion luminescence
Chain of Calcium-dependent protein kinase 1 (Plasmodium falciparum (isolate 3D7)) (P62344 whole entry, looked up): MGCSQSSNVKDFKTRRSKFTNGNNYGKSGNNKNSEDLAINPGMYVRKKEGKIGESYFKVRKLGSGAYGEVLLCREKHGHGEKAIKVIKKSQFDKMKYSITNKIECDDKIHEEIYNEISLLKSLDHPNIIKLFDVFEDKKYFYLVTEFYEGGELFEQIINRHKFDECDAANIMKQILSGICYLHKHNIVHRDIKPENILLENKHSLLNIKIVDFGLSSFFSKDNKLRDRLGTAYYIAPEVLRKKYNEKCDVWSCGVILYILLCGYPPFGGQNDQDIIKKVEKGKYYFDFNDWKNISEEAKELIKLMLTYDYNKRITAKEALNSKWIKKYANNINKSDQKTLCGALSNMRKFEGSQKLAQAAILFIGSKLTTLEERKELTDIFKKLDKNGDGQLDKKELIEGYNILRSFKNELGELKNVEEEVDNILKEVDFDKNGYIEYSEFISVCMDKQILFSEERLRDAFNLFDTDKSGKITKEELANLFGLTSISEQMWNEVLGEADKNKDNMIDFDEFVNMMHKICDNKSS

[6] = target: Plasmodium falciparum protein kinase 6 (PK6, PF3D7_1337100) (UniProt Q8IDW1); assay: PfPK6 kinase inhibitors, biochemical, TCAMS library (AID 1159586); conditions: recombinant PfPK6, Kinase-Glo ATP depletion luminescence
Chain of Plasmodium falciparum protein kinase 6 (PK6, PF3D7_1337100) (Q8IDW1 1-305): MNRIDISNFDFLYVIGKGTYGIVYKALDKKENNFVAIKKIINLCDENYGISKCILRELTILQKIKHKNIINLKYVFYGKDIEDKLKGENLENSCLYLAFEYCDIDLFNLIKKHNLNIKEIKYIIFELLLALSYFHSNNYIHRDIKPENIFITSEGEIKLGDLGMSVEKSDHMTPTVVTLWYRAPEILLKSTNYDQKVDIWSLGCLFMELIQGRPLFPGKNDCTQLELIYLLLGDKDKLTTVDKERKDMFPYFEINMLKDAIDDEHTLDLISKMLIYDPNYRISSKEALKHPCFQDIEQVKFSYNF

[7] = target: Protein kinase 7 (PK7), Plasmodium falciparum 3D7 (PF3D7_0213400) (UniProt Q7YTF7); assay: inhibition of Plasmodium PK7 catalytic activity – biochemical, TCAMS antimalarial set, Kinase-Glo luminescence (AID 1159587); conditions: recombinant PfPK7, Kinase-Glo ATP depletion luminescence
Chain of Protein kinase 7 (PK7), Plasmodium falciparum 3D7 (PF3D7_0213400) (Q7YTF7 1-343): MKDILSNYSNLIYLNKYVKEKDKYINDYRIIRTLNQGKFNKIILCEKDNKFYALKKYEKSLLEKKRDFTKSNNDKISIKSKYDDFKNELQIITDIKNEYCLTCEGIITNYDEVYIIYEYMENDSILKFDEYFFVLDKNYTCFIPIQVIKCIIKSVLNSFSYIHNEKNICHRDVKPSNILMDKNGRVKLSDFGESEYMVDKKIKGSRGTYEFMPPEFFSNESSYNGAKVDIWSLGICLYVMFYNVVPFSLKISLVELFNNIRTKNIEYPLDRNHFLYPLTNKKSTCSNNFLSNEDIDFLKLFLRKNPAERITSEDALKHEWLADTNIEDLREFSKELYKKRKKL

[8] = target: Calcium-dependent protein kinase 4 (Plasmodium falciparum (isolate 3D7)) (UniProt Q8IBS5); assay: PfCDPK4 kinase inhibitors, biochemical, TCAMS library (AID 1159588; cut-off not given, nearly all actives have IC50 up to about 0.91 µM); conditions: recombinant PfCDPK4, Kinase-Glo ATP depletion luminescence
Chain of Calcium-dependent protein kinase 4 (Plasmodium falciparum (isolate 3D7)) (Q8IBS5 whole entry, looked up): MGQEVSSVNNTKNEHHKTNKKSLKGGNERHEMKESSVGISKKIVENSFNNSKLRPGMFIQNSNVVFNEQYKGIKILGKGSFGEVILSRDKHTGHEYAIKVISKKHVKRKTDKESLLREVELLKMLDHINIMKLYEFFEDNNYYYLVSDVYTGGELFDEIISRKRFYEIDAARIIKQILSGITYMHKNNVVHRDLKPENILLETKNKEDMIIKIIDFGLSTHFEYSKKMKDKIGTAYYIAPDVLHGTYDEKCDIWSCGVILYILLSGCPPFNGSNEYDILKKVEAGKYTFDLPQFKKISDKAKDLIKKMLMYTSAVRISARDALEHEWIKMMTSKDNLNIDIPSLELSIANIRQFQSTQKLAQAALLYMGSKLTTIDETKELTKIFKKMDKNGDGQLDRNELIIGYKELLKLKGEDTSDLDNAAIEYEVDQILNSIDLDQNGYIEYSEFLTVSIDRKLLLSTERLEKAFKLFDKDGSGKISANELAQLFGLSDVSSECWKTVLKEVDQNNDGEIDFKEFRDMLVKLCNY

CCOc1ccc(C(=O)Nc2cc(Br)c3c(c2)CNCC3)cc1Cl
inactive: growth inhibition [1] 8% | inhibition [2] 13% | inhibition [3] 5% | outcome [5] | outcome [6] | outcome [7] | outcome [8]
active: growth inhibition [4] 92%

COc1ccccc1C1CCN(C2CCC(NC(=O)/C=C/c3ccc(F)c(F)c3)CC2)CC1 (stereo not drawn)
inactive: growth inhibition [1] 9% | inhibition [2] 49% | inhibition [3] 1% | outcome [5] | outcome [6] | outcome [7] | outcome [8]
active: growth inhibition [4] 94%

O=C(NC1CCN(Cc2cccc(C(F)(F)F)c2)CC1)c1ccc(-c2cccc(C(F)(F)F)c2)s1
active: growth inhibition [1] 54% | growth inhibition [4] 94%
inactive: inhibition [2] 36% | inhibition [3] -2% | outcome [5] | outcome [6] | outcome [7] | outcome [8]

CNC(=O)c1cnc(Nc2ccc(OCC(O)CN(C)C)cc2)nc1Nc1cccc([N+](=O)[O-])c1 (stereo not drawn)
inactive: inhibition [3] -1% | outcome [5] | outcome [6] | outcome [7] | outcome [8]
active: growth inhibition [1] 94% | inhibition [2] 52% | growth inhibition [4] 100%

CCC1(c2ccccc2)N=C(N)N(CCCc2ccccc2)C1=O (stereo not drawn)
active: growth inhibition [1] 96% | growth inhibition [4] 90%
inactive: inhibition [2] 17% | inhibition [3] 1% | outcome [5] | outcome [6] | outcome [7] | outcome [8]

COc1ccc(NC(=O)NC2CCN(c3ccnc4ccccc34)C2)cc1 (stereo not drawn)
inactive: growth inhibition [1] -1% | inhibition [2] 3% | inhibition [3] 2% | outcome [5] | outcome [6] | outcome [7] | outcome [8]
active: growth inhibition [4] 94%

CN1CCCN(Cc2ccc(-c3ccc(NS(=O)(=O)c4cccc5cccnc45)cc3)cc2)CC1
inactive: inhibition [2] 35% | inhibition [3] 5% | outcome [5] | outcome [6] | outcome [7] | outcome [8]
active: growth inhibition [1] 85% | growth inhibition [4] 99%

Cn1nccc1C(=O)NCCNCc1cccc(-c2cccc(-c3nc4ccc(F)cc4[nH]3)c2)c1
active: growth inhibition [4] 100%
inactive: growth inhibition [1] 7% | inhibition [2] 38% | inhibition [3] 0% | outcome [5] | outcome [6] | outcome [7] | outcome [8]

CS(=O)(=O)CCNc1cc(N2CCc3ncnc(Nc4ccc(OCc5cccc(F)c5)c(Cl)c4)c3C2)ncn1
inactive: inhibition [2] -17% | inhibition [3] 5% | outcome [5] | outcome [6] | outcome [7] | outcome [8]
active: growth inhibition [1] 50% | growth inhibition [4] 96%

CCN(CC)CCN(Cc1ccc(-c2ccc(C(F)(F)F)cc2)nc1)C(=O)Cn1cc(Cc2cnn(C)c2)c(=O)n2nc(-c3ccccc3)cc12
active: growth inhibition [1] 95% | growth inhibition [4] 97%
inactive: inhibition [2] 35% | inhibition [3] -3% | outcome [5] | outcome [6] | outcome [7] | outcome [8]

CC(C)OC(=O)c1cccnc1SCC(=O)Nc1ccc(C(F)(F)F)cc1Cl
inactive: inhibition [2] 3% | inhibition [3] -3% | outcome [5] | outcome [6] | outcome [7] | outcome [8]
active: growth inhibition [1] 88% | growth inhibition [4] 97%

CCCC(=O)c1cnc2cc(O)ccc2c1Nc1ccccc1C
active: growth inhibition [1] 93% | growth inhibition [4] 99%
inactive: inhibition [2] 14% | inhibition [3] -8% | outcome [5] | outcome [6] | outcome [7] | outcome [8]

O=S(=O)(/C=C/c1ccccc1)N(Cc1ccc(-c2ccc(CNCCOc3ccccc3)cc2)cc1)CC1CCCCN1 (stereo not drawn)
active: growth inhibition [1] 95% | inhibition [2] 99% | growth inhibition [4] 99%
inactive: inhibition [3] 4% | outcome [5] | outcome [6] | outcome [7] | outcome [8]

Cc1onc(-c2c(F)cccc2Cl)c1C(=O)Nc1ccccc1I
inactive: inhibition [2] -8% | inhibition [3] -4% | outcome [5] | outcome [6] | outcome [7] | outcome [8]
active: growth inhibition [1] 52% | growth inhibition [4] 99%

Fc1ccc2nc(-c3cccc(-c4cccc(CN5CCN(c6ccncc6)CC5)c4)c3)[nH]c2c1
inactive: inhibition [3] 1% | outcome [5] | outcome [6] | outcome [7] | outcome [8]
active: growth inhibition [1] 99% | inhibition [2] 71% | growth inhibition [4] 102%

N#Cc1ccc(-c2nc3c(N4CCCC4)cccc3n2CCNCc2ccccc2)cc1
inactive: inhibition [2] 2% | inhibition [3] -3% | outcome [5] | outcome [6] | outcome [7] | outcome [8]
active: growth inhibition [1] 99% | growth inhibition [4] 100%

CCCC(C)Nc1nc(C)cc(NCCC(=O)Nc2ccc(OC)cc2)n1 (stereo not drawn)
inactive: growth inhibition [1] 2% | inhibition [2] 12% | inhibition [3] -1% | outcome [5] | outcome [6] | outcome [7] | outcome [8]
active: growth inhibition [4] 97%

COc1ccc(CN2CCN(C(=O)c3cccs3)CC2)c(O)c1
active: growth inhibition [4] 97%
inactive: growth inhibition [1] 2% | inhibition [2] 7% | inhibition [3] 2% | outcome [5] | outcome [6] | outcome [7] | outcome [8]

CCCCCCn1c(Sc2ccc(C#N)c([N+](=O)[O-])c2)nnc1-c1cccc(Cl)c1
active: growth inhibition [1] 90% | growth inhibition [4] 96%
inactive: inhibition [2] 17% | inhibition [3] 1% | outcome [5] | outcome [6] | outcome [7] | outcome [8]

CCNc1cc(C(=O)N[C@@H](Cc2ccccc2)[C@H](O)CNC(C)(C)CCCC(C)C)c(F)c(N2CCCS2(=O)=O)c1
active: growth inhibition [1] 97% | growth inhibition [4] 98%
inactive: inhibition [2] -2% | inhibition [3] -4% | outcome [5] | outcome [6] | outcome [7] | outcome [8]

COc1cccc(CCc2nc3c(N4CCC(Cc5ccccc5)CC4)cccc3n2CC2CNCCO2)c1 (stereo not drawn)
active: growth inhibition [1] 96% | growth inhibition [4] 94%
inactive: inhibition [2] 4% | inhibition [3] 4% | outcome [5] | outcome [6] | outcome [7] | outcome [8]

COC(=O)c1ccc2nc(-c3ccc(/C=C/C(=O)NC4CCN(Cc5ccccc5)CC4)cc3)[nH]c2c1
active: growth inhibition [1] 88% | growth inhibition [4] 100%
inactive: inhibition [2] 12% | inhibition [3] -5% | outcome [5] | outcome [6] | outcome [7] | outcome [8]

Cc1ccc(Cl)cc1N1CCN(CCCNC(=O)C2CCN(c3nc4ccccc4[nH]3)CC2)CC1
active: growth inhibition [4] 88%
inactive: growth inhibition [1] -3% | inhibition [2] 41% | inhibition [3] -1% | outcome [5] | outcome [6] | outcome [7] | outcome [8]

CC(C)COc1ccc(Cl)cc1Cc1nc(-c2nc3c(CN4CCN(C)CC4)cccc3[nH]2)cs1
inactive: growth inhibition [1] 30% | inhibition [2] 15% | inhibition [3] -2% | outcome [5] | outcome [6] | outcome [7] | outcome [8]
active: growth inhibition [4] 99%

CCc1sc(N2CCC(C)CC2)nc1C(=O)Nc1ccc(F)cc1C(F)(F)F
active: growth inhibition [1] 65% | growth inhibition [4] 94%
inactive: inhibition [2] 1% | inhibition [3] 2% | outcome [5] | outcome [6] | outcome [7] | outcome [8]

COc1cccc(C(=O)N2CCN(Cc3cccc(NC(=O)c4cccs4)c3)CC2)c1
active: growth inhibition [1] 95% | growth inhibition [4] 95%
inactive: inhibition [2] 6% | inhibition [3] -2% | outcome [5] | outcome [6] | outcome [7] | outcome [8]

Cc1cccc2[nH]c(-c3ccc(-c4cccc(CN5CCC(N)C5)c4)s3)nc12 (stereo not drawn)
active: growth inhibition [1] 78% | growth inhibition [4] 95%
inactive: inhibition [2] 16% | inhibition [3] 1% | outcome [5] | outcome [6] | outcome [7] | outcome [8]

Cc1ccc(S(=O)(=O)NC2CCN(CCNC(=O)Nc3cc(C)nc4ccccc34)C2)cc1 (stereo not drawn)
active: growth inhibition [4] 97%
inactive: growth inhibition [1] 42% | inhibition [2] -2% | inhibition [3] -3% | outcome [5] | outcome [6] | outcome [7] | outcome [8]

O=C(Nc1ccc(C(F)(F)F)cc1)c1ccc(NCCCN2CCCCCC2)c([N+](=O)[O-])c1
active: growth inhibition [1] 98% | growth inhibition [4] 102%
inactive: inhibition [2] 42% | inhibition [3] -5% | outcome [5] | outcome [6] | outcome [7] | outcome [8]

Cc1ccc(CN2CCN(CC(O)COc3ccc4c(c3)CCC4)CC2)cc1 (stereo not drawn)
active: growth inhibition [4] 95%
inactive: growth inhibition [1] -4% | inhibition [2] -15% | inhibition [3] -3% | outcome [5] | outcome [6] | outcome [7] | outcome [8]

Oc1c(Cl)cc(Nc2nccc(Nc3ccc(Oc4ccccc4)cc3)n2)cc1Cl
active: growth inhibition [4] 99%
inactive: growth inhibition [1] 26% | inhibition [2] 8% | inhibition [3] -5% | outcome [5] | outcome [6] | outcome [7] | outcome [8]

CC(C)(CNC(=O)[C@@H]1CCCN(CCOc2ccc(Cl)cc2)C1)c1nc(-c2ccc(Cl)c(O)c2)c(-c2ccncc2)[nH]1
inactive: inhibition [3] -7% | outcome [5] | outcome [6] | outcome [7] | outcome [8]
active: growth inhibition [1] 57% | inhibition [2] 58% | growth inhibition [4] 92%

CC(C)(C)CCN1CCC(CNC(=O)c2cc(-c3cccc(Cl)c3)cs2)C1 (stereo not drawn)
inactive: growth inhibition [1] 13% | inhibition [3] 3% | outcome [5] | outcome [6] | outcome [7] | outcome [8]
active: inhibition [2] 50% | growth inhibition [4] 99%

CCN(CC)CCn1c2ccccc2c2ccc(C(=O)Nc3ccc4sc(C)nc4c3)cc21
inactive: growth inhibition [1] 26% | inhibition [3] -5% | outcome [5] | outcome [6] | outcome [7] | outcome [8]
active: inhibition [2] 97% | growth inhibition [4] 84%

CCCCN1CCN(CC(O)CNC(=O)Nc2ccc(Cl)cc2)CC1 (stereo not drawn)
inactive: inhibition [2] 17% | inhibition [3] -3% | outcome [5] | outcome [6] | outcome [7] | outcome [8]
active: growth inhibition [1] 99% | growth inhibition [4] 101%

COc1cccc2sc(N3CCN(C(=O)c4ccc([N+](=O)[O-])o4)CC3)nc12
active: growth inhibition [1] 67% | growth inhibition [4] 95%
inactive: inhibition [2] -17% | inhibition [3] 1% | outcome [5] | outcome [6] | outcome [7] | outcome [8]

Cc1cc(NC(=O)NCCN2CCC(NC(=O)c3ccc(F)cc3)CC2)c2ccccc2n1
active: growth inhibition [1] 76% | growth inhibition [4] 99%
inactive: inhibition [2] -6% | inhibition [3] -2% | outcome [5] | outcome [6] | outcome [7] | outcome [8]

Cc1nc(-c2ccc(-c3ccc(C(=O)Nc4ccc(Cl)c(N5CCN(C)CC5)c4)cc3)c(C)c2)no1
inactive: growth inhibition [1] 47% | inhibition [2] 23% | inhibition [3] 4% | outcome [5] | outcome [6] | outcome [7] | outcome [8]
active: growth inhibition [4] 101%

CN(C)CCCNCCS(=O)(=O)c1cccc(Nc2ccc(-c3cccc(N(C)C)c3)cn2)c1
inactive: growth inhibition [1] -3% | inhibition [2] 19% | inhibition [3] -2% | outcome [5] | outcome [6] | outcome [7] | outcome [8]
active: growth inhibition [4] 98%

CC(C)C[C@H](Nc1ccnc(NCC2CCCCC2)n1)C(=O)Nc1ccccc1
inactive: growth inhibition [1] 42% | inhibition [2] 6% | inhibition [3] 2% | outcome [5] | outcome [6] | outcome [7] | outcome [8]
active: growth inhibition [4] 87%

COc1cccc2c(NN=Cc3ccccc3[N+](=O)[O-])cc(C)nc12
inactive: growth inhibition [1] 32% | inhibition [2] -6% | inhibition [3] -5% | outcome [5] | outcome [6] | outcome [7] | outcome [8]
active: growth inhibition [4] 99%
